# Laboratory results taken from PubChem BioAssay AID493208 (National Center for Advancing Translational Sciences (NCATS), 2011).
# About 340 (0.77%) of roughly 44,000 compounds were called active. Entries that show only a call come without a potency. Another 5% or so got no clear call; they are omitted. Calls come from the whole dose curve; as a rule, active = well fitted inhibition curve with a large enough effect; inconclusive = small, poorly fitted or top-dose-only effect; inactive = flat fitted curve, though single readings scatter. For the sample, actives were picked, then their nearest neighbours and some compounds at random.
# Experiment: Acumen qHTS Assay for Inhibitors of the mTORC1 Signaling Pathway in MEF (Tsc2-/-, p53-/-) Cells: Sytravon; note: nearly all actives have a fitted effect of over 50% in size
# Settings: phospho-rpS6 immunofluorescence/PI, 24 h; series mostly up to 38.3 µM
# Description: NIH Molecular Libraries Probe Production Centers Network [MLPCN] NIH Chemical Genomics Center [NCGC] MLPCN Grant: NS059428-01 Assay Submitter (PI): Blenis, John; Hoffman, Greg; Harvard University NCGC Assay Overview: The mammalian target of rapamycin (mTOR) is an intracellular serine/threonine kinase Aberrant regulation of mTOR signaling plays a causative role in a number of human diseases, including cancer, benign tumors such as lymphangioleiomyomatosis (LAM) and Tuberous Sclerosis Complex (TSC), and metabolic diseases such as diabetes and obesity. This project aims to identify inhibitors of ribosomal protein S6 (rpS6) phosphorylation. The phosphorylation of rpS6 is a key event downstream of mTOR activation. The assay uses a phospho-specific antibody of phospho-rpS6 to detect inhibitors of mTOR activation. Mutations in the Tsc1 and Tsc2 genes are the underlying genetic lesions responsible for TSC, causing constitutive activation of the mTORC1 pathway and leading to profound effects on cell metabolism. Aberrant metabolism in cancer has recently received significant attention as a target to develop therapeutic agents in the treatment of cancer.1 As Tsc2-/- cells have lost the ability to respond to energy and growth factor deprivation, these cells are unable to properly down regulate cellular biosynthetic processes in response to metabolic stress, and are thus extremely sensitive to glucose deprivation-induced death.2 A central goal of this project is to explore the unique cell survival and metabolic properties of cells with Tsc1 or Tsc2 by screening for compounds that selectively target the Tsc2-/- MEFs by screening both Tsc2-/- and WT MEF cell lines. We hope to better understand these aspects of TSC physiology in order to exploit them for therapeutic benefit.
# NCGC Acumen Assay Protocol Summary: For quantitative high throughput analysis of mTORC1 signaling, we developed a cell-based assay for immuno-fluorescence based detection of rpS6 phosphorylation on the Acumen Explorer that will be used a platform for the primary small molecule screen. Mouse embryonic fibroblasts (MEFs) are cultured in 1536-well plates using DMEM + 10% FBS. Twenty-four hrs after plating, test compounds (solubilized in DMSO) are delivered and incubated with the cells for 24 hrs at 37 degree Celsius. Following the incubation, media with compound is aspirated and the cells are fixed in 4% paraformaldehyde (PFA) containing PBS + 0.2% TX-100. Next, PFA is aspirated, cells are washed two times with PBS plus 0.2% TX-100 and the cells are blocked for 1 hr at room temperature (blocking buffer: LiCOR Blocking Buffer plus 0.2% TX-100). […] Cells are washed two times with PBS plus 0.2% TX-100, and stained with 10 uM propidium iodide (PI) for 20-25 minutes for cell number measurement (1:500 dilution of Hoescht staining is also added for IN Cell imaging). The plates are scanned on the Acumen Explorer laser scanning instrument (TTP Labtech) using the 488nm laser for simultaneous excitation of the Alexa-488 and PI. […] The normalized phospho-S6 staining is calculated as the ratio of the integrated Alexa 488 intensity divided by the integrated PI intensity for the single concentration rapamycin control (7.5 nM) and DMSO columns. […] Inhibition of the pathway is defined based on the normalized phospho-S6 intensity in rapamycin treated cells. Active cells are defined as those with a normalized phospho-S6 staining above this threshold, and each treatment is reported as the % positive cells in the well, where thresholds are defined by selecting wells with the highest and lowest signal and differentiating between the % non-active and % active populations. In addition to the pathway specific phospho-S6 endpoint, the number of PI stained cells from the Acumen is recorded as a measure of cell viability. The primary screen was performed with a MEF cell line in a defined genetic background, Tsc2-/-, p53-/- cell line stably transfected with an empty vector control (Tsc2-/- MEF).
# Potency is the fitted concentration of half-maximal effect.
row,SMILES,Potency
1,Fc1ccc(Nc2nc(SCc3ccccc3Cl)nc3ccccc23)cc1,inactive
2,O=C(CCOc1ccccc1)N(Cc1cccnc1)c1nc2ccc(Cl)cc2s1,inactive
3,CCOc1ccc(NC(=O)CN(Cc2ccccc2)S(=O)(=O)c2ccc(Cl)cc2)cc1,inactive
4,CN(C)CCN(Cc1ccccc1)S(=O)(=O)c1csc(C(N)=O)c1,inactive
5,CCOc1ccc(CCNC(=O)c2ccc3c(c2)sc2nc(-c4ccc(F)cc4)cn23)cc1OCC,inactive
6,COc1cccc(C(=O)NC2=NC(c3ccc(N(C)C)cc3)CC(=O)N2)c1 (stereo unspecified),inactive
7,Oc1c(C(c2ccc(F)cc2)N2CCN(Cc3ccccc3)CC2)sc2nc(-c3ccco3)nn12 (stereo unspecified),inactive
8,CCOCCCNC(=O)c1cn(CC)c2ccc(S(=O)(=O)N3CCc4ccccc4C3)cc2c1=O,inactive
9,Cc1nc2ccn(Cc3cccs3)c(=O)c2cc1C(=O)NCc1ccc(Cl)cc1,inactive
10,CCOc1ccccc1N(CC)C(=O)c1cc2ccc3cccnc3c2[nH]1,inactive
11,COc1ccc(NC(=O)c2ccc3nc(C(C)C)oc3c2)cc1OC,inactive
12,CCOc1ccc(-n2c(SCC(=O)NCc3ccccc3)nc3n[nH]c(C)c3c2=N)cc1,inactive
13,Cn1c(=O)c(C(=O)O)nn(-c2ccccc2)c1=O,inactive
14,CC1=C(C(=O)OCC(C)C)C(c2ccc(OCc3ccccc3)cc2)N2C(=O)CCSC2=N1 (stereo unspecified),inactive
15,COc1cccc(CNCc2c(C(=O)O)n(Cc3ccc(C)cc3)c3cc(C)ccc23)c1OC,inactive
16,COc1cccc(CNC(=O)C2CCN(S(=O)(=O)c3ccc4c(ccn4C)c3)CC2)c1,inactive
17,Cc1ccc(S(=O)(=O)N(CC(=O)Nc2ccc(Cl)cc2Cl)c2ccccc2C)cc1,inactive
18,CCOC(=O)c1c(C)[nH]c(CCC(=O)NCCCN2CCN(c3cc(C)ccc3C)CC2)c1C,13.1 µM (active)
19,CCC1CCCCN1C(=O)Cn1c(=O)n(CCCCCC(=O)NCc2ccccc2)c(=O)c2sccc21 (stereo unspecified),inactive
20,CCOC(=O)c1ccc(NC(=O)c2nc(SCc3ccc(F)cc3)ncc2Cl)cc1,inactive
21,CCOC(=O)c1cc(-c2ccccc2)n(-c2cccc(C(=O)Nc3cc(OC)cc(OC)c3)c2)c1C,inactive
22,COc1ccc(C)cc1N(CC(=O)N1CCC(C)CC1)S(=O)(=O)c1ccc(C)cc1,inactive

row,SMILES,Potency
1,COc1cc(NC(=O)c2nc3ccccc3nc2C)cc(OC)c1OC,inactive
2,COc1ccc(CNC(=O)CSCc2nc(-c3ccccc3F)oc2C)cc1,inactive
3,O=C(c1cnn(-c2ccc(F)cc2)c1-n1cccc1)N1CCN(c2ccc(F)cc2)CC1,inactive
4,COc1ccc(-c2nc3nc(C)cc(C)n3c2Nc2c(C)cccc2C)cc1,inactive
5,CCOc1cc(C(=O)NCCc2csc3nc(-c4ccc(C)cc4)nn23)cc(OCC)c1OCC,inactive
6,N#C/C(=C\c1ccccc1F)c1nc2ccccc2c(=O)[nH]1,inactive
7,COc1cc(NC(=O)c2cc(C3CC3)nc3c2c(C)nn3-c2ccccc2)cc(OC)c1,inactive
8,Cc1ccc(C(=O)N2CCc3cc(CNC(=O)c4ccc(Br)cc4)ccc32)cc1,inactive
9,Cc1c(NC(=O)c2cc(-c3ccc(Br)cc3)on2)c(=O)n(-c2ccccc2)n1C,inactive
10,N#Cc1ccccc1Cn1cnc2nc3c(cc2c1=O)CCCC3,inactive
11,CCCCN1CC(c2nc3ccccc3n2CCCCOc2ccc(C)cc2C)CC1=O (stereo unspecified),inactive
12,CCOC(=O)c1c(C)[nH]c(CCC(=O)NCCCN2CCN(c3cccc(Cl)c3)CC2)c1C,inactive
13,CCN(CC)c1ccc(NS(=O)(=O)c2cc(-c3cc(C)no3)ccc2C)c(C)c1,inactive
14,Cc1ccc(N2CC(c3nnc(Cc4ccccc4Cl)o3)CC2=O)cc1 (stereo unspecified),inactive
15,CCn1c2ccccc2c2cc(NC(=O)COc3ccc(C)cc3C)ccc21,inactive
16,CCOC(=O)c1ccc(NC(=O)c2c(NCc3cccs3)sc3c2CCCC3)cc1,inactive
17,CC1=C(c2ccc(F)cc2)S(=O)(=O)N=C1N1CCC(C(=O)NCCc2ccccc2C)CC1,inactive
18,CC(C)S(=O)(=O)c1oc(-c2ccc(F)cc2)nc1S(=O)(=O)c1ccc(F)cc1,0.521 µM (active)
19,O=C(NCc1ccc2c(c1)CCN2C(=O)c1ccccc1)c1ccccc1,inactive
20,CCCn1ccc2c(OCC(=O)NCc3ccc(F)cc3)cccc2c1=O,inactive
21,O=C(CSc1oc(-c2ccc(F)cc2)nc1S(=O)(=O)c1ccc(Br)cc1)NC1CCCCC1,inactive
22,COc1ccc(-c2nc(S(=O)(=O)c3ccccc3)c(N3CCCCC3)o2)cc1,inactive

row,SMILES,Potency
1,Cc1ccccc1NC(=O)Cn1cc(C(=O)c2cccs2)c2ccccc21,inactive
2,Cc1ccc(C)c(N2CCN(CCCNC(=O)Nc3ccc(Cl)cc3)CC2)c1,18.5 µM (active)
3,COc1cccc(CNC(=O)CSc2c3c(nc4cc(Cl)ccc24)CCCC3)c1,inactive
4,CCC(=O)NCc1cc(-c2nn(C)c(=O)c3ccccc23)ccc1OC,inactive
5,O=C1CSC2(C(=O)N(Cc3ccccc3)c3ccccc32)N1c1cccc(F)c1 (stereo unspecified),inactive
6,Cc1ccc(S(=O)(=O)c2nc(-c3ccco3)oc2SCC(=O)Nc2ccc(F)cc2)cc1,inactive
7,CCOC(=O)c1ccc(CN(Cc2ccccc2)S(=O)(=O)c2ccc(Cl)cc2)cc1,inactive
8,COc1ccccc1NC(=O)CCC(=O)N1CC(C)Oc2ccc(C)cc21 (stereo unspecified),inactive
9,COc1ccc(NC(=O)C2CCCN(S(=O)(=O)c3c(C)[nH]c(=O)[nH]c3=O)C2)c(OC)c1 (stereo unspecified),inactive
10,Cc1ccc(CSc2oc(-c3cccs3)nc2S(=O)(=O)c2ccc(C)cc2)cc1,inactive
11,CSc1nc(-c2ccccc2Cl)nc2c1Cc1c(CO)cnc(C)c1O2,inactive
12,Cc1ccc(-c2cn3c(n2)sc2cc(C(=O)NCCCc4ccccc4)ccc23)cc1,inactive
13,Cc1cccc(C)c1Nc1c(-c2ccccc2O)nc2ncccn12,inactive
14,Cc1ccc2c(=O)c(C(=O)c3cccc(Cl)c3)cn(CC(=O)NCc3ccccc3)c2n1,inactive
15,O=C1CN(C(=O)Nc2ccccc2C(F)(F)F)C(c2ccccc2)c2c(sc3c2CCCC3)N1 (stereo unspecified),inactive
16,COc1ccc(SCc2cc(=O)c3ccc(C)c(C)c3[nH]2)cc1,inactive
17,Cc1ccc(NC(=O)c2nc(S(=O)(=O)Cc3cccc(C)c3)ncc2Cl)cc1,5.85 µM (active)
18,COc1ccc(-c2nnc(SCC(=O)Nc3ccc(C(C)C)cc3)nc2-c2ccc(OC)c(OC)c2)cc1OC,inactive
19,COc1cccc(NC(=O)CN2C(=O)c3ccccc3Sc3ncccc32)c1,inactive
20,Cn1c(=O)oc2cc(S(=O)(=O)CCC(=O)NCCc3ccc(Cl)cc3)ccc21,inactive
21,COc1cccc(Nc2nc3ccccc3c3nncn23)c1,inactive
22,CCOC(=O)c1c(C)[nH]c(CCC(=O)Nc2ccc(OC)c(OC)c2)c1C,inactive
